Test results from PubChem BioAssay AID1259415 (National Center for Advancing Translational Sciences (NCATS), 2018).
Hit rate of the full screen: of about 410,000 compounds, about 18,000 (4.4%) were called active. Another 7% or so got no clear call; they are omitted. Only a selection was taken, and actives are over-represented in it overall. A number with no mark means an inactive call. Rule as the data show it: active = activity change below about -60%; inconclusive = no clear call, values can overlap the other calls; inactive = above about -39%.

Experiment: qHTS Assay for inhibitors of the human cytomegalovirus (HCMV)
Details: HFF cells, HCMV-luciferase reporter, 72 h; at 57.5 µM; active compounds read low
Excerpt: NCGC Assay Overview: Infection with human cytomegalovirus (HCMV) continues to pose significant threats for pregnant women and immunocompromised hosts. HCMV causes serious morbidity and mortality in transplant recipients, and congenital HCMV is the leading infectious cause of mental retardation and deafness in children. In the 1990s, the annual costs associated with the disease burden of congenital CMV were estimated at around $2 billion. A HCMV vaccine is not available yet and HCMV therapies result in intolerable side effects and emergence of drug resistant viruses. […] Towards this goal we have developed and characterized a luciferase HCMV reporter that was initially used in 96 well plates and then optimized to 1536-well plates for utilization in screening of the MLSMR collection, the NGCG diversity collection and the NCGC Pharmaceutical Collection of approved and investigational drugs.
NCGC Assay Protocol Summary:
This is a cell-based assay for HCMV inhibition in HFFs cells. The screening used 2 compound doses and the HCMV-luciferase at MOI of 1 PFU/cell. Cells were treated and infected with HCMV. At 72 h post infection cell lysates were collected and luciferase activity was determined using the Glomax-Multi + Detection System (Promega, Madison, WI). Data were normalized to the controls for basal activity (buffer only) and known HCMV inhibitors Salinmoycin.
1536-well assay protocol for the assay:
(1) Add 3 ul CMV/HFF cell culture. 1000 cells/well in DMEM nirmal media.
(2) Incubate 16 hr at 37C.
(3) Add 23 nl control compound, 10uM of Salinomycin.
(4) Add 23 nl compounds in DMSO solution.
(5) Add 3 ul CMV suspension. Final 1 puf/ul, Virus stock 2000pfu/ul
(6) Incubate 72 hrs at 37C.
(7) Add 4 ul OneGlo Luc Reagent.
(8) Incubate 5 min at room temperature.
% is scaled to controls: 0 for no effect and ±100 for the full control effect.

Compound	activity change, negative = inhibition
COc1cccc(N2CCN(S(=O)(=O)c3ccc4c(c3)CCCN4C(C)=O)CC2)c1	-9.24%
O=C(NCCc1ccccc1)C(=O)NCC(c1ccco1)S(=O)(=O)c1ccccc1 (stereo not drawn)	-21.8%
CCOC(=O)N1CCN(Cc2nnc(-c3ccccc3Cl)o2)CC1	-96.5% (active)
CCOc1ccc(C(=O)/C=C/c2cn(CC(O)CN3CCCCCC3)c3ccccc23)cc1 (stereo not drawn)	-29%
COc1ccc(NC(=O)CCNC(=O)Cn2ccc3ccccc3c2=O)c(OC)c1	-21.8%
COc1ccc(CNC(=O)CSc2nc3ccccc3nc2Cc2ccccc2)cc1	-15%
COc1ccc(Nc2cc(C(=O)NCCCN(C)c3ccccc3)c3ccccc3n2)c(OC)c1	-2.95%
CCn1cc2nc(SCc3cccc(F)c3)n(CCc3ccccc3)c(=O)c2n1	-35.3%
CC(C)=CCc1ccc(O)c(=O)cc1C(C)C	-101% (active)
O=Cc1c(N2CCN(c3cccc(Cl)c3)CC2)nc2ccccn2c1=O	-31.6%
Cc1ccc(Nc2c(-c3ccc(Cl)cc3)nc3sccn23)c(C)c1	-23.6%
COc1ccc(C(C#N)=C2C=CC(=NO)c3ccccc32)cc1	-90.8% (active)
Cc1ccccc1NC(=O)COC(=O)c1cc(C)n(C2CC2)c1C	-2.16%
CN(c1ccccc1)c1nc(N)c([N+](=O)[O-])c(NCc2ccco2)n1	-22.9%
COc1ccc(N(CC(=O)Nc2ccc(F)c(F)c2)S(=O)(=O)c2c(C)[nH]c(=O)[nH]c2=O)cc1	0%
Cc1cccc(-c2nc(SCC(=O)Nc3cc(C)on3)c3c(=O)n(C)c(=O)n(C)c3n2)c1	-3.8%
CC1CCN(S(=O)(=O)c2ccc3c(ccn3CCC(=O)NCc3ccc(N(C)C)cc3)c2)CC1	5.8%
CCCCN(CC)CCCNC(=O)Cn1ncc2c([nH]c3ccc(C)cc32)c1=O	-8.89%
COc1ccc(CNC(=O)c2cc3c(-c4ccccc4F)nn(C)c3s2)c(OC)c1	-64.7% (active)
O=[N+]([O-])c1cc(-c2nc(-c3ccccc3)no2)ccc1NCc1ccco1	82.5%
O=C(Cc1ccccc1Cl)N1CCOCC1	-27.3%
COc1cc(/C=C/CNC[C@H]2O[C@@H](n3cnc(C(N)=O)n3)[C@H](O)[C@@H]2O)ccc1O	-3.95%
COc1ccc(-c2nc(CN3CCC(C(=O)NCCN(CC(C)C)CC(C)C)CC3)c(C)o2)cc1OC	-0.431%
